From PubChem BioAssay
Hits are enriched below; roughly 11% of the tested compounds scored in any of these assays.
IMPase cell inh: membrane-permeable compound that blocks inositol monophosphatase; P97697; CHO-M1 cells, IP1 accumulation, HTRF TR-FRET ratio; inhibition (IP1 accumulation), % at 46.1 µM; 120,000 tested, under 10 active; active means well fitted curve in the direction sought with a large enough effect in the signal ratio, not every such curve was filed as active; inconclusive means small, poorly fitted or top-dose-only effect, or a change in a side signal; inactive means no such curve, though single readings can be large or run the other way; the % refers to the signal ratio;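 further: cells stimulated with carbachol in lithium chloride buffer; plate controls were DMSO basal wells for no effect and reference inhibitor wells for full effect; higher means more IMPase inhibition seen as more IP1 and lower FRET ratio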
Target sequence (P97697 whole entry, looked up): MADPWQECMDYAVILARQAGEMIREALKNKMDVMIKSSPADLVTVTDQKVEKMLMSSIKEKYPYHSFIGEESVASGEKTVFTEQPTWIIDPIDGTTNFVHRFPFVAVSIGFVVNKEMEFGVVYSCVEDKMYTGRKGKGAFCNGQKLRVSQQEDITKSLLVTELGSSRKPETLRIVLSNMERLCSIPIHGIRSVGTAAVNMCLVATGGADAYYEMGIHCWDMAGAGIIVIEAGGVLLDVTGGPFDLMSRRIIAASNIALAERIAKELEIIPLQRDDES
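Elevated IP1 in lysates lowers TR-FRET signal (665/620 ratio and 620 channel reported). Cells were CHO-M1, given carbachol (50 uM as added) plus 50mM LiCl, pH 7.4, 30 min, 37C; compounds titrated up to 46 uM; AC50 by Hill equation.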
PNC inhibitor: inhibitors of perinucleolar compartment assembly | PC3M PTB-GFP, PNC prevalence imaging, 16 h; hits give low values | activity change (PNC), negative = inhibition, % at 10 µM | 140,000 tested, 3.1% active;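 active means readout at or below -70, meaning at least 70% loss of cells showing the perinucleolar compartment, a nuclear body marking cancer cells; inconclusive means readout between -30 and a set limit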;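 further: plate controls were DMSO wells for no effect and camptothecin positive control wells for full effect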
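PC3M cells stably expressing PTB-GFP, 750–1000 cells/well, treated 16 h at 37 °C with compound (23 nl of library stock), in duplicate. After paraformaldehyde fixation and Hoechst stain, imaged at 20x; PNC prevalence scored by image analysis.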
HPGD block: HPGD (human) dehydrogenase inhibition; P15428; purified HPGD, NADH fluorescence kinetic, PGE2 substrate; Potency, µM, for inactives: at the top dose activity change, negative = inhibition, hits mostly inhibitors; 150,000 tested, 4.3% active; further: potency means the concentration at half of the fitted maximal effect
Target sequence (P15428 whole entry, looked up): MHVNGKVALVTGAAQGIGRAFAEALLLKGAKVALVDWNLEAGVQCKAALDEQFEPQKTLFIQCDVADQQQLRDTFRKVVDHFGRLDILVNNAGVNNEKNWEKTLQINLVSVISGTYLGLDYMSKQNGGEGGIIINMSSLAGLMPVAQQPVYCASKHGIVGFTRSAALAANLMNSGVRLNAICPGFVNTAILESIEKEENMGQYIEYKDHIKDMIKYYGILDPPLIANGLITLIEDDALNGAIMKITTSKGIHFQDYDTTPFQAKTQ
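20 nM HPGD preincubated 15 min at room temperature with compound in 50 mM Tris-HCl pH 8, 0.01% Tween 20. Started with 1 mM NAD+ and 30 uM prostaglandin E2; NADH fluorescence (360/450 nm) read 5 times over 30-s intervals, last minus first.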
IMPase Li cell: cell-permeable IMPase inhibitors with lithium potentiation; CHO-M1 cells, IP1 TR-FRET (IP-One), carbachol + lithium; Potency, µM (doses to about 59.4 µM), for inactives: at the highest dose activity, negative = IMPase inhibition, most hits filed as inhibitors; 210,000 tested, 0.35% active; AID 1457; active means well fitted inhibition curve with a large enough effect; inconclusive means small, poorly fitted or top-dose-only effect; inactive means no such curve, though single readings can be large or run the other way;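 further: IP1 builds up when IMPase is blocked and the TR-FRET signal falls; potency means the concentration at half of the fitted maximal effect; plate controls were basal vehicle for no effect and high inhibitor control for full effect; nearly all actives have a fitted effect of over 50% in size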
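Test compounds were applied to CHO-M1 cells previously cultured for 16–30 h at 2000 per well. A small lithium amount accompanied them; after 30 min at 37C, IP1 was quantified by TR-FRET.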
ALDH1A1 inh: ALDH1A1 (human) enzyme inhibition. P00352. Purified ALDH1A1, NADH fluorescence, propionaldehyde substrate. Potency, µM (highest dose often 75.3 µM), for inactives: at the top dose activity, negative = inhibition, hits mostly inhibitors. 220,000 tested, 7.3% active. AID 1030;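 further: potency means the concentration at half of the fitted maximal effect; plate controls were no enzyme wells and a reference inhibitor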
Numbers without * were called inactive; ? = inconclusive; . = not tested or not shown; [ ] = remark or other dose. Unless noted, the call rests on the fitted dose curve; in most records, active means well fitted inhibition curve with a large enough effect (not every such curve was filed as active); inconclusive means small, poorly fitted or top-dose-only effect, or another doubt; inactive means no such curve, though single readings can be large or run the other way. Unless noted, on the % scale 0 is the no-effect control and ±100 the full control effect.

SMILES	IMPase cell inh	PNC inhibitor	HPGD block	IMPase Li cell	ALDH1A1 inh
CCCSc1cc(=O)n(-c2ccc(F)cc2)nc1C(=O)OCC	.	.	.	7%	7%
COc1ccc(N2CCN(CC(=O)Nc3ccc(SC(F)F)cc3)CC2)cc1	1	8	-5%	-4%	0%
O=C1CCCCCN1CSc1nc2ccccc2s1	6	-7	-24%	27%[38.3 µM]	13µM*
O=c1cc(O)c2c(=O)n(C3CCCCC3)c3ccccc3c2o1	-4	16	-10%	-20%[38.3 µM]	-9%
COCCNc1ncnc2ccc(-c3cccc(OC)c3)cc12	.	.	.	22%	?
Cc1cc(C2=NNC(=NC3CC3)SC2)c(C)n1-c1c(C)n(C)n(-c2ccccc2)c1=O	.	11	-19%	17%	25µM*
C[C@@H]1CNCCN1S(=O)(=O)c1cccc2cnccc12	-1	.	2%	3%	-3%
Cn1nc(-c2ccc(OCC(=O)Nc3ccccc3)cc2)c2ccccc2c1=O	9	?	28µM*	40%[38.3 µM]	-10%
O[C@@H]1[C@@H](OCc2ccccc2)OC[C@H](O)[C@@H]1O	.	.	-2%	-3%	0%[13.5 µM]
Clc1ccc(OCCCCSc2ncccn2)cc1	5	8	-25%	16%[38.3 µM]	-7%
COc1ccc(C(=O)/C=C(\N)C(F)(F)F)c(O)c1	1	20	-14%	5%[38.3 µM]	8.9µM*
Cc1ccc(Cn2c(=O)c3ccccc3n3nc(C)cc23)cc1	.	.	.	11%	?
CC1CCC(C(=O)NNC(=O)c2cc(-c3ccco3)[nH]n2)CC1 (configuration not stated)	.	.	.	-1%	0%
Cc1ccccc1C(=O)NC(=S)Nc1sc2c(c1C#N)CCCC2	-6	?	-24%	-8%	6.3µM*
Cc1cc(C)c(C#N)c(SCC(=O)NC(C)(C)C)n1	-5	?	-6%	0%[38.3 µM]	13%
O=C1CC(N2CCN(c3ccccc3)CC2)C(=O)N1c1ccc2c(c1)OCCO2 (configuration not stated)	?	0	0%	-6%[38.3 µM]	-14%
CCOC(=O)CCCCC(=O)c1[nH]c(=O)[nH]c1CSc1nnc2c3ccccc3n(C(C)C)c2n1	.	-8	?	5%	13µM*
O=C(c1nn(Cc2ccccc2)c(=O)c2ccccc12)N1CCN(C/C=C/c2ccccc2)CC1	14	37	-5%	16%[38.3 µM]	13µM*
CC1CCCN(C(=O)CN2CCN(C(=O)c3ccco3)CC2)C1 (configuration not stated)	-3	?	-9%	14%[38.3 µM]	22µM*
O=C(Cn1cnc2ccccc21)OCC(=O)N1CCCc2ccccc21	13	-19	-4%	14%[38.3 µM]	14µM*
COCCNC(=O)CCc1nc(-c2ccccc2)no1	-4	30	16µM*	3%[38.3 µM]	2%
COC(=O)c1c(NC(=O)/C=C/C(=O)O)sc(C)c1-c1ccc(C)cc1	.	.	.	-1%	?
Cc1oc(-c2ccc3ccccc3c2)nc1CN(C)C(C)c1ccncn1 (configuration not stated)	.	.	.	4%	15µM*
O=C(c1cccnc1)N1CCN(C(=O)c2ccco2)CC1	0	-100*	-19%	3%	1%
COC(=O)c1c(NC(=O)C2C3CCC(O3)C2C(=O)O)sc2c1CCCCCC2 (configuration not stated)	.	16	-27%	-8%	3%
SMILES	IMPase cell inh	PNC inhibitor	HPGD block	IMPase Li cell	ALDH1A1 inh
CCCCC1=NN(C(=O)c2ccco2)C(O)(C(F)(F)F)C1 (configuration not stated)	.	.	.	3%	10%
CC1CCCCN1C(=O)CSc1nc2cc3c(cc2c(=O)n1Cc1ccc2c(c1)OCO2)OCO3 (configuration not stated)	-10	-87*	-27%	37%[38.3 µM]	22µM*
Cc1cc(C)c2c(=O)n(CC(=O)N3CCC(Cc4ccccc4)CC3)sc2n1	0	55	4.5µM*	4%	7.1µM*
Cc1cc(C)n(-c2ncccc2[N+](=O)[O-])n1	.	.	.	.	8%
Cc1[nH]c2ccccc2c1NC(=O)CN1CCN(C(=O)c2ccco2)CC1	.	.	.	.	6.3µM*
CCc1ccccc1NC(=O)CSc1nnc([C@H](CCSC)NC(=O)OC(C)(C)C)o1	6	12	-18%	19%[38.3 µM]	22µM*
O=C(CSc1nccn1-c1cccc(Cl)c1)NC1CCCC1	12	-21	16µM*	1%[38.3 µM]	-7%
CCN(CC)c1ccc(N)cc1	.	.	-16%	29%	3.2µM*
O=C(NCc1cccnc1)c1ccc(Cn2c(=S)[nH]c3ccc(Br)cc3c2=O)cc1	.	.	.	-2%	11%
O=S(=O)(NCCc1ccccc1)c1cccc2cccnc12	.	.	.	5%	4%
O=C(c1cccc(F)c1)N1CCC[C@@]2(CCN(c3ccccc3)C2)C1	.	.	7.9µM*	37%	1.1µM*
O=C(CCN1C(=O)C2C3C=CC(C3)C2C1=O)N1CCN(c2ccc(F)cc2)CC1 (configuration not stated)	8	-9	0%	1%[38.3 µM]	?
N/C(=N\OC(=O)c1ccc2ccccc2c1)c1ccccn1	.	.	.	0%	2%
COc1ccc(-c2nc3cnc(N4CCNCC4)nc3n(C3CC3)c2=O)cc1	.	.	?	9%	?
CC1Cc2ccccc2N1CC(=O)Nc1ccc(Cl)c(S(=O)(=O)N(C)C)c1 (configuration not stated)	.	.	.	5%	?
Cc1ccc(Nc2nc(CSc3nnnn3C)cs2)cc1	8	-7	-17%	-5%	?
Nc1ncnc2c1nc(-c1ccccc1)n2[C@H]1O[C@@H](CO)[C@@H](O)[C@H]1O	.	.	-17%	0%	-10%[13.5 µM]
COC(=O)c1cc(N2C(=O)C3C(C2=O)C2(C)C=CC3(C)O2)ccc1Cl (configuration not stated)	10	55	2.8µM*	21%	0.11µM*
O=C(CSc1nncs1)NCCCc1ccccc1	.	.	.	2%	?
Cc1cc(C)c(C#N)c(SCC(=O)N2CCCCC2)n1	13	18	-27%	0%	13µM*
O=c1cc(-c2ccccc2)oc2ccccc12	.	.	8.9µM*	2%	-17%
COc1ccc(C(=O)/C=C/c2ccc(OC)c(COc3ccccc3F)c2)cc1	?	?	-25%	14%	2.5µM*
Cc1cccc(N2CCC(N3CCN(C4CCCCC4)C(CCO)C3)CC2)c1C (configuration not stated)	.	.	.	3%	3.5µM*
Fc1ccc(NC(=S)N2N=CCC2c2ccccc2)cc1 (configuration not stated)	3	-15	-13%	-8%[38.3 µM]	7.1µM*
CC(=O)Nc1ccc(NC(=O)COC(=O)c2c(C)nn(-c3ccccc3)c2C)cc1	.	-83*	-6%	-1%	22µM*
COc1ccc(N=Nc2cnc(C)nc2-c2ccccc2)cc1	-5[1.84 µM]	-85*	-24%	27%[38.3 µM]	-13%
